# Most compounds without a hit are left out; they make up all but 4.8% or so of the library.
# ssDAF-12 act = S. stercoralis DAF-12 nuclear receptor activators, primary screen, cell-based, luminescence, HEK293, GRIP1 co-expression, lit1-tk-luc | Nuclear hormone receptor DAF-12 (Strongyloides stercoralis) | HEK293 ssDAF-12/GRIP1 lit1-tk-luc reporter; % of 3 µM dafachronic acid response | activation, % at 6.8 µM | 370,000 compounds, 1% hits;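 active = activation above the mean over all tested compounds plus 3 SD, cut at about 0.9% in these data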;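 also: 0% = DMSO-only wells and 100% = 3 µM delta7-dafachronic acid wells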
# SMARCA2 activ = SMARCA2 (BRM) function activators, primary screen, cell-based, luminescence, high throughput | MG213 cells, MMTV-luciferase reporter, dexamethasone, overnight | activation, % at 9.1 µM | AID 652017, 2013 | 370,000 compounds, 1% hits; in the data active = activation above about 7.8%;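 also: 0% = vehicle wells and 100% = reference activator wells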
# hcDAF-12 act = H. contortus DAF-12 nuclear receptor activators, primary screen, cell-based, luminescence, HEK293, lit1-tk-luc reporter; HEK293 hcDAF-12 lit1-tk-luc reporter; 0% DMSO, 100% Δ7-dafachronic acid; activation, % at 6.8 µM; 370,000 compounds, 1.4% hits; AID 652067, 2013;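 active = activation above the mean of all tested compounds plus 3 SD, cut at about 5.5% in these data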;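 also: 100% = response to 3 µM Δ7-dafachronic acid high control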
# DAX1 inh-1 = DAX1 (NR0B1) inhibitors on StAR promoter, primary screen, cell-based, luminescence, SF-1 (NR5A1), full-length DAX-1 | HEK293T StAR-luciferase reporter, SF-1/DAX-1 repression relief | 370,000 compounds, 1.1% hits | inhibition, % at 6.8 µM;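 active = inhibition above the mean over all tested compounds plus 3 SD, cut at about 3.6% in these data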;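 also: 0% = DAX-1 cells with DMSO and 100% = cells lacking DAX-1 with DMSO; higher inhibition means more luminescence from relief of DAX-1 repression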
# DAX1 inh-2 = DAX1 (NR0B1) inhibitors, primary screen, cell-based, HEK293, Gal4-DAX1, luciferase luminescence; Nuclear receptor subfamily 0 group B member 1 (Homo sapiens), P51843; HEK293 Gal4-DAX1 luciferase reporter; inhibition, % at 6.75 µM; 340,000 compounds, 0.99% hits; AID 504766, 2011;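 active = inhibition above the mean over all tested compounds plus 3 SD, cut at about 4.2% in these data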;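 also: 0% = DAX1-transfected cells with DMSO and 100% = empty-vector control cells with DMSO; inhibition shows as a rise in luminescence from relieved DAX1 repression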
# Target sequence (P51843 207-470 limits assumed): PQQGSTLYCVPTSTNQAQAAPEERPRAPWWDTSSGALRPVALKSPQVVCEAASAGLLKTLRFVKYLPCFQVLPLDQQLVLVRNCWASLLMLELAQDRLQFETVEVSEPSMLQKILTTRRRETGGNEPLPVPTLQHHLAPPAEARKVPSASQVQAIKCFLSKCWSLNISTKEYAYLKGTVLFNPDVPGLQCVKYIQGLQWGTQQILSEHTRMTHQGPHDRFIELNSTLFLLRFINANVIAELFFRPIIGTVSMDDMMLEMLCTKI
# hgDAF12 agonist = H. glycines DAF-12 receptor agonists, primary screen, cell-based, luminescence, HEK293, GAL4 fusion, UAS-luciferase | Nuclear hormone receptor DAF-12 (Heterodera glycines), GAL4 fusion | activation, % at 6.8 µM | HEK293 GAL4-hgDAF12 UAS-luciferase reporter, agonist luminescence; normalized to butyrate control | 370,000 compounds, 1.8% hits;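 active = activation above a cutoff set at the mean of all screened compounds plus 3 SD, cut at about 10% in these data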;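 also: 0% = DMSO wells and 100% = sodium butyrate wells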
# SMARCA2 act conf = SMARCA2 (BRM) function activators, confirmation, cell-based, luminescence, triplicate; 3,500 compounds, 30% hits; MG213 cells, MMTV-luciferase with dexamethasone, overnight; MG213 cells expressing E1A, Rb sequestered; DMSO wells 0%, reference activator 100%; shares compounds with SMARCA2 activ; activation, % at 9.1 µM;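 active = activation above its plate's cutoff, the mean activation of tested wells plus 3 SD, cut at about 7.9% in these data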
# VP16 Luc act = GAL4-VP16 luciferase reporter activation, counter-screen for SMARCA2 (BRM) activator project, cell-based, pG5luc, luminescence, high throughput | HEK293 GAL4-VP16 pG5luc reporter; scaled: DMSO wells 0%, SAHA wells 100% | shares compounds with SMARCA2 activ | activation, % at 9.1 µM | 3,500 compounds, 41% hits | AID 686939, 2013;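 active = activation above the solvent-only control well mean plus 3 SD, averaged across control plates, cut at about 5.2% in these data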
# * hit, by the source's call; nt = not tested or not shown.
SMILES,ssDAF-12 act,SMARCA2 activ,hcDAF-12 act,DAX1 inh-1,DAX1 inh-2,hgDAF12 agonist,SMARCA2 act conf,VP16 Luc act
S=C1SCN(Cc2ccccc2)CN1Cc1ccccc1,-1,3,-2,0,-1,0,nt,nt
CC1CCN(c2nc(-c3cccnc3)nc3scc(-c4ccccc4)c23)CC1,-1,2,3,0,-1,3,nt,nt
S=C(NCc1ccncc1)Nc1ccc(Br)cc1Cl,-1,-1,-2,-4,-1,-4,nt,nt
CCOc1ccc(/C=C/C(=O)c2ccccc2)cc1,0,9.9*,6.2*,2,4,8,6,12*
N=c1c2ccccc2nc2n1CCCCCCC2,-1,9.0*,0,0,2,2,3,2
Cc1nonc1C(=O)N/N=C/c1ccc(O)c(O)c1,-1,9.0*,-2,1,0,2,0,3
COc1cccc(N2CCN(c3cnc4ccccc4n3)CC2)c1,-1,0,-2,0,-1,8,nt,nt
O=C(Cc1ccc(NC(=O)C2CCCN(C(=O)C3CCCC3)C2)cc1)Nc1cccc(C(=O)N2CCCCC2)c1 (configuration not stated),-1,5,-1,-1,-1,2,nt,nt
CCOC(=O)C(C#N)C(Cc1ccccc1)c1ccco1 (configuration not stated),0,-2,-1,0,0,2,nt,nt
CC1(C)CC(C(=O)NCCC(c2ccccc2)c2ccco2)CCO1 (configuration not stated),-1,2,-2,1,1,1,nt,nt
O=C(N/N=C/c1ccc2c(c1)OCO2)c1cccnc1,0,0,0,0,1,5,nt,nt
c1ccc2c(c1)NC1(CCCCCC1)n1c-2nc2ccccc21,-1,7,3,2,1,10,nt,nt
COc1cccc(CNS(=O)(=O)c2c(C(=O)N3CCCCCC3)c(C)n(C)c2C)c1,-1,9.8*,1,0,1,0,0,-1
O=C(Nc1ccc2oc(=O)ccc2c1)c1ccco1,-1,8.3*,-1,-1,1,2,2,3
COC(=O)C(C)N1C(=O)S/C(=C\c2ccc(-c3ccc(C(=O)O)cc3C)o2)C1=O (configuration not stated),0,11*,1,1,0,6,9.8*,10*
Cc1ccc(C2=NS(=O)(=O)N(C)C(C(=O)NCc3ccco3)=C2)cc1,-1,-5,1,-1,1,6,nt,nt
CCCN(CCC)C(=O)C1CCCN(S(=O)(=O)c2ccc3c(c2)oc(=O)n3C)C1 (configuration not stated),-1,10*,3,0,0,3,2,0
CC[C@H](C)[C@H](NC(N)=O)C(=O)NNC(=O)c1ccc(COc2cccc3cccnc23)cc1,-1,-2,-1,0,-2,1,nt,nt

# Assay outcomes from PubChem.
